From PubChem BioAssay (Tox21)
“And” between values parts separate entries of the source, which are not always exact repeats. Equal entries are not always repeated. Inconclusive results are not listed. Entries that show only a call come without a potency. Some structures have more than one record in an assay (separate samples or runs), and their calls can disagree. The source made the active and inactive calls. Unless noted, calls come from the whole dose curve; as a rule, active = well fitted curve in the direction sought with a large enough effect in the repeat runs; inconclusive = weak or mixed curves; inactive = no such curve, though single readings can be large; an effect the other way counts as inactive or inconclusive.

Key:
[1] = biological target: Retinoic acid receptor RXR-alpha (Homo sapiens) (UniProt P19793); assay: qHTS assay to identify small molecule agonists of the RXR signaling pathway (AID 1159527; calls by dose curve; note: nearly all actives have a fitted effect of over 35% in size; note: potency is the fitted concentration of half-maximal effect)
In short: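 Agonist mode; 9-cis retinoic acid positive control. HEK 293T UAS-bla reporter cells, 2% charcoal-stripped FBS, 16 hr compound exposure at 37 C/5% CO2. LiveBLAzer B/G FRET substrate 2 hr RT; ex 405, em 460/530 nm.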

[2] = qHTS assay to identify small molecule agonists of the RXR signaling pathway - cell viability counter screen (AID 1159529); note: nearly all actives have a fitted effect of over 50% in size; note: potency is the fitted concentration of half-maximal effect
In short: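 Luminescence from CellTiter-Glo (30 min, RT) measured viability in the same wells as the beta-lactamase reporter readout. Cells: GeneBLAzer RXR-alpha HEK 293T, 2% charcoal-stripped FBS. Compound exposure 16 hr, 37 C.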

[3] = qHTS assay to identify small molecule antagonists of the retinoid acid receptor (RAR) signaling pathway - cell viability counter screen (AID 1159551); note: nearly all actives have a fitted effect of over 35% in size
In short: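 In this counter screen, the RARE-luciferase line C3RL4 was exposed for 6 h at 37 C and 5% CO2 to compounds with retinol at 1 uM final. Cellular ATP, read by luminescence, served as the viability measure.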

[4] = qHTS assay to identify small molecule antagonists of the estrogen related receptor (ERR) signaling pathway - cell viability counter screen (AID 1224818); note: series mostly up to about 46 µM
In short: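 Viability of ERR cells, CellTiter-Fluor fluorescence; 17.5 h compound exposure at 37 C, DMSO vehicle; 30 min reagent incubation at 37 C/5% CO2.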

[5] = qHTS assay to identify small molecule antagonists of the estrogen related receptor signaling pathway with the pleiotropic PPARgamma coactivator (PGC) cell viability counter screen (AID 1224822; note: series mostly up to about 46 µM)
In short: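 17.5 h compound treatment of PGC/ERR cells at 37 C; readout CellTiter-Fluor fluorescence; run alongside the PGC/ERR antagonist screen to flag cytotoxic compounds.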

[6] = biological target: Luciferin 4-monooxygenase (Photinus pyralis) (UniProt P08659); assay: qHTS assay to identify small molecule inhibitors of firefly luciferase (AID 1224835); note: nearly all actives have a fitted effect of over 25% in size; note: potency is the fitted concentration of half-maximal effect
In short: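 Inhibition of purified Photinus luciferase is measured by luminescence. Substrate levels (D-luciferin, ATP) sit at their KM values. Each compound is tested in a concentration series.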

[7] = qHTS assay to identify small molecule agonists of the constitutive androstane receptor (CAR) signaling pathway - cell viability counter screen (AID 1224836); note: series mostly up to about 92 µM; nearly all actives have a fitted effect of over 45% in size
In short: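 Viability read-out: CellTiter-Fluor fluorescence after 23 h compound exposure at 37 C/5% CO2 in double-stable HepG2-CYP2B6-hCAR cells, with PK11195 present at 0.75 uM final; compounds tested in 15-point titration.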

[8] = qHTS assay to identify small molecule antagonists of the constitutive androstane receptor (CAR) signaling pathway - cell viability counter screen (AID 1224837); note: series mostly up to about 92 µM; nearly all actives have a fitted effect of over 45% in size
In short: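 CITCO at 50 nM final was added alongside compounds (15 concentrations) to double-stable hCAR/CYP2B6-2.2kb HepG2 cells. Following 23 hr at 37 C, cell viability was quantified by CellTiter-Fluor fluorescence intensity.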

[9] = biological target: Nuclear receptor subfamily 1 group I member 3 (Homo sapiens) (UniProt Q14994); assay: qHTS assay to identify small molecule antagonists of the constitutive androstane receptor (CAR) signaling pathway (AID 1224838); note: nearly all actives have a fitted effect of over 40% in size; note: potency is the fitted concentration of half-maximal effect
In short: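 Inhibition of CITCO-driven (50 nM final) CYP2B6 reporter expression is measured in HepG2 cells stably carrying hCAR. Fifteen compound concentrations are applied for 24 h at 37 C, followed by luciferase luminescence.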

[10] = biological target: Nuclear receptor subfamily 1 group I member 3 (Homo sapiens) (UniProt Q14994); assay: qHTS assay to identify small molecule agonists of the constitutive androstane receptor (CAR) signaling pathway (AID 1224839); note: series mostly up to about 92 µM; nearly all actives have a fitted effect of over 15% in size
In short: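 Luminescence read-out (ONE-Glo, 30 min, room temperature) from double-stable HepG2-CYP2B6-hCAR cells exposed 24 h to 15-point compound series in presence of 0.75 uM PK11195 final.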

[11] = qHTS assay to identify small molecule antagonists of the estrogen related receptor signaling pathway with the pleiotropic PPARgamma coactivator (PGC) from Tox21 10K library - cell viability counter screen (AID 1224840; active = well fitted cell-killing curve with a large enough effect in the repeat runs, not every such curve was filed as active; note: nearly all actives have a fitted effect of over 40% in size; note: potency is the fitted concentration of half-maximal effect)
In short: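 Readout: fluorescence intensity from CellTiter-Fluor after 30 min at 37 C/5% CO2. Preceded by 17.5 h treatment of PGC/ERR cells with DMSO-dissolved compounds, added 6 h post-seeding.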

[12] = qHTS assay to identify small molecule antagonists of the retinoic acid receptor (RAR) signaling pathway (AID 1159552; note: nearly all actives have a fitted effect of over 50% in size; note: potency is the fitted concentration of half-maximal effect)
In short: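 Luminescence from a RARE luciferase reporter in C3RL4 cells served as read-out. Cells received compounds together with 1 uM final retinol and incubated 6 hr at 37 C before detection reagent was added for 30 min at room temperature.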

[13] = qHTS assay to identify small molecule agonists of the retinoic acid receptor (RAR) signaling pathway (AID 1159553)
In short: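 In this cell-based screen, 1,000 C3RL4 cells per well were cultured overnight, dosed with test chemicals in DMSO for 6 hr, and assessed for RARE luciferase luminescence.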

[14] = qHTS assay to identify small molecule antagonists of the estrogen related receptor signaling pathway with the pleiotropic PPARgamma coactivator (PGC) from Tox21 10K library (AID 1224841; call rule not given here; note: actives are mostly falling curves and most rising ones were filed inactive; nearly all actives have a fitted effect of over 50% in size; note: potency is the fitted concentration of half-maximal effect)
In short: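 One-Glo luminescence, measured after half an hour at room temperature, quantified reporter output of PGC/ERR cells. These had been plated at 2,000 per well, incubated 6 h, dosed with compounds in DMSO, then kept 18 h at 37 C.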

[15] = qHTS assay to identify small molecule agonists of the estrogen related receptor signaling pathway with the pleiotropic PPARgamma coactivator (PGC) from Tox21 10K library (AID 1224842); note: nearly all actives have a fitted effect of over 15% in size; note: potency is the fitted concentration of half-maximal effect
In short: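 Luminescence from One-Glo (30 min, room temperature) measured after PGC/ERR cells had 18 h at 37 C with pinned compound (23 nL in DMSO). Cells had been seeded at 2,000 per well and pre-incubated 6 h.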

[16] = qHTS assay to identify small molecule antagonists of the estrogen related receptor (ERR) signaling pathway from Tox21 library - cell viability counter screen (AID 1224834); note: nearly all actives have a fitted effect of over 30% in size; note: potency is the fitted concentration of half-maximal effect
In short: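 Counter screen run in ERR cells (2,000 cells/well): cells pre-incubated 6 h, then treated with compounds for 17.5 h at 37 C. Fluorescence was read 30 min after CellTiter-Fluor addition.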

[17] = qHTS assay to identify small molecule antagonists of the estrogen related receptor (ERR) signaling pathway (AID 1224819;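 note: luminescence from an ERR-driven luciferase reporter measured with One-Glo reagent; series mostly up to about 46 µM; nearly all actives have a fitted effect of over 50% in size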)
In short: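 Seed ERR cells 2,000/well; rest 6 h at 37 C/5% CO2; pin compounds in DMSO; incubate 18 h at 37 C; add One-Glo; wait 30 min at room temperature; measure luminescence.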

[18] = test system: estrogen-related receptor alpha (ERRalpha) with PGC-1alpha coactivator, human; assay: qHTS assay to identify small molecule antagonists of the estrogen related receptor signaling pathway with the pleiotropic PPARgamma coactivator (PGC) (AID 1224821; calls by dose curve)
In short: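 PGC/ERR reporter cells; 6 h pre-incubation 37 C/5% CO2; pin-tool compound in DMSO, 18 h 37 C; One-Glo added, 30 min RT; luminescence read. qHTS antagonist mode.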

[19] = qHTS assay to identify small molecule agonists of the estrogen related receptor signaling pathway with the pleiotropic PPARgamma coactivator (PGC) (AID 1224823)
In short: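 Luminescence readout (One-Glo, 30 min RT) from PGC/ERR cell line treated 18 h at 37 C with pin-tool-delivered DMSO compound solutions; cells plated 6 h before dosing. Quantitative HTS format.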

[20] = qHTS assay to identify small molecule agonists of the estrogen related receptor (ERR) signaling pathway (AID 1224820)
In short: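 Luminescence readout (One-Glo, 30 min RT) from NTP-supplied ERR cell line exposed to compounds for 18 h at 37 C. Cells seeded 2,000 per well and pre-incubated 6 h before pin-tool compound transfer.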

Nuclear receptor subfamily 1 group I member 3 (Homo sapiens), sequence (Q14994 whole entry, looked up): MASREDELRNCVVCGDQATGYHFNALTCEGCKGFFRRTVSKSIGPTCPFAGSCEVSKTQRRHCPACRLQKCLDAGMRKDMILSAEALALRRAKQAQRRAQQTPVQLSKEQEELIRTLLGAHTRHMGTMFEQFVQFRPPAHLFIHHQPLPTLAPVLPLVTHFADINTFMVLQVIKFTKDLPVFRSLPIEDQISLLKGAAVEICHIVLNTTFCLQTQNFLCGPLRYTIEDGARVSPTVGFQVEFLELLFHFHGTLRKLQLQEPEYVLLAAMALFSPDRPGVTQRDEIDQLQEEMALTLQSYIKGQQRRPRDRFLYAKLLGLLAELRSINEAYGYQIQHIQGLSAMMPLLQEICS
Retinoic acid receptor RXR-alpha (Homo sapiens), sequence (P19793 whole entry, looked up): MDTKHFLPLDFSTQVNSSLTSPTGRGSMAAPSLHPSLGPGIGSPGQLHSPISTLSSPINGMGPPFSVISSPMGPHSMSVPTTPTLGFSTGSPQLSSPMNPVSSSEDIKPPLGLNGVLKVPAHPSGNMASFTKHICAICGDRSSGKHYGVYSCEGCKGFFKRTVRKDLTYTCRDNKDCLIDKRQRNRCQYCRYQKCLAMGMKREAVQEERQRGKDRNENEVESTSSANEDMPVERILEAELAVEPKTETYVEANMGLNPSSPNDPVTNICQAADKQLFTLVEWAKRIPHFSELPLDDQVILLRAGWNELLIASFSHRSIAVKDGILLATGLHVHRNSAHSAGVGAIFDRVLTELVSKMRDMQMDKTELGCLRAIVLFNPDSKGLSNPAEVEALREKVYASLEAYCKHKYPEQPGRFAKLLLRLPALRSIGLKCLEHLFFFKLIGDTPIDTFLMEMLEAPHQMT
Luciferin 4-monooxygenase (Photinus pyralis), sequence (P08659 whole entry, looked up): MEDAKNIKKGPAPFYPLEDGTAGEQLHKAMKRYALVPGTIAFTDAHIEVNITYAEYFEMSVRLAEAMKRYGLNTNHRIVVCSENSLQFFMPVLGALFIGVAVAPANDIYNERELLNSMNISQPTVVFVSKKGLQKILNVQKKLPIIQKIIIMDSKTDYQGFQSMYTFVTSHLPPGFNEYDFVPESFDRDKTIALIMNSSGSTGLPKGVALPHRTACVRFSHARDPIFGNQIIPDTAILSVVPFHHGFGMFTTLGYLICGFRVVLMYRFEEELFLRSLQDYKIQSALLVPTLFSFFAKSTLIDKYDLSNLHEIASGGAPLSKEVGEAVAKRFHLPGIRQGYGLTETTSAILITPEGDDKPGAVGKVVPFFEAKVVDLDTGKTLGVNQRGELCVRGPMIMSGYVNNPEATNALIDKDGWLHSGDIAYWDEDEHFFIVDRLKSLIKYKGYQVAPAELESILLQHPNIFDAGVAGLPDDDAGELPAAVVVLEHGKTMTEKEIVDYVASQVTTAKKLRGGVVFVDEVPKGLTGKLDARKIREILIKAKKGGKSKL

Row | Structure (SMILES) | Potency [1] | Potency [2] | Potency [3] | outcome [4] | Potency [5] | Potency [6] | Potency [7] | Potency [8] | Potency [9] | Potency [10] | Potency [11] | Potency [12] | Potency [13] | Potency [14] | Potency [15] | Potency [16] | Potency [17] | outcome [18] | outcome [19] | outcome [20]
1 | O=C1NC(=O)C(c2ccccc2)(c2ccccc2)N1 | inactive | inactive | inactive | inactive | inactive | inactive | inactive | inactive | inactive | inactive | inactive | – | – | – | – | – | – | – | – | –
2 | CS(=O)(=O)OCCCCOS(C)(=O)=O | inactive and 17.4 µM (active) | inactive | inactive | – | – | inactive | inactive | inactive | – | – | inactive | inactive | inactive | 30.7 µM (active) and inactive | inactive | – | – | – | – | –
3 | Cc1cccc(C)c1 | inactive | inactive | inactive | – | – | inactive | inactive | inactive | inactive | inactive | inactive | – | – | inactive | inactive | – | – | – | – | –
4 | CN(C)CCOC(c1ccccc1)c1ccccc1 | inactive | inactive | inactive | inactive | inactive | inactive | inactive | inactive | – | – | inactive | – | inactive | – | – | inactive | – | – | – | –
5 | C[C@](N)(Cc1ccc(O)c(O)c1)C(=O)O | inactive | inactive | inactive | inactive | inactive | – | inactive | inactive | inactive | inactive | inactive | – | inactive | – | – | – | – | – | – | –
6 | O=c1[nH]cc(F)c(=O)[nH]1 | 28.2 µM (active) | 45.3 µM (active) and inactive | inactive | inactive | inactive | 41.5 µM (active) and inactive | – | – | – | – | 44.9 µM (active) and inactive | – | – | – | – | – | – | – | – | –
7 | NC(=O)c1cccnc1 | inactive | inactive | inactive | – | – | inactive | inactive | inactive | inactive | inactive | inactive | – | – | – | – | inactive | – | – | – | –
8 | CC(C)NCC(O)c1ccc(O)c(O)c1 (stereo unspecified) | inactive | inactive | inactive | inactive | inactive | – | inactive | inactive | – | – | inactive | – | – | inactive | 5.4 nM (active) and 8.6 nM (active) and inactive | inactive | inactive | inactive | inactive | –
9 | Nc1ccc(S(N)(=O)=O)cc1 | 5.52 µM (active) and inactive | inactive | inactive | – | – | – | inactive | inactive | 27.4 µM (active) and inactive | inactive | inactive | – | – | – | – | inactive | – | – | – | –
10 | CC(=O)Nc1c(I)c(NC(C)=O)c(I)c(C(=O)O)c1I | inactive | inactive | inactive | – | – | – | inactive | inactive | – | – | inactive | – | inactive | – | – | – | – | – | – | –
11 | CC(C)c1c(C(=O)Nc2ccccc2)c(-c2ccccc2)c(-c2ccc(F)cc2)n1CC[C@@H](O)C[C@@H](O)CC(=O)O | inactive | inactive | inactive | inactive | inactive | – | inactive | inactive | inactive | inactive | inactive | – | inactive | – | – | inactive | – | – | – | –
12 | COc1cccc(O)c1O | inactive | inactive | inactive | – | – | inactive | inactive | inactive | inactive | inactive | – | 56.6 µM (active) | – | – | – | 63.5 µM (active) | – | – | – | –
13 | Cc1cn([C@H]2C=C[C@@H](CO)O2)c(=O)[nH]c1=O | inactive and 17.4 µM (active) | inactive | inactive | inactive | inactive | inactive | inactive | inactive | inactive | inactive | inactive | – | – | – | – | inactive | – | – | – | –
14 | NS(=O)(=O)c1cc2c(cc1Cl)NCNS2(=O)=O | inactive | inactive | inactive | inactive | inactive | inactive | inactive | inactive | – | – | inactive | – | – | inactive | inactive | inactive | inactive | inactive | inactive | inactive
15 | CCCCNC(=O)NS(=O)(=O)c1ccc(C)cc1 | inactive | inactive | inactive | inactive | inactive | inactive | inactive | inactive | – | – | inactive | – | – | inactive | inactive | – | inactive | inactive | inactive | inactive
16 | CC1(C)S[C@@H]2[C@H](NC(=O)[C@H](N)c3ccccc3)C(=O)N2[C@H]1C(=O)O | inactive | inactive | inactive | – | – | inactive | inactive | inactive | – | – | inactive | – | – | – | – | inactive | – | – | – | –
17 | NS(=O)(=O)O | inactive | inactive | inactive | – | – | inactive | inactive | inactive | inactive | – | inactive | – | – | – | – | – | – | – | – | –
18 | CC(O)(P(=O)(O)O)P(=O)(O)O | inactive | inactive | inactive | – | – | inactive | inactive | inactive | – | – | inactive | – | – | – | – | inactive | – | – | – | –
